This is an account of results in ChEMBL document CHEMBL2218924, “A broad activity screen in support of a chemogenomic map for kinase signalling research and drug discovery” (Biochem J, 2013).

In experiment [1] the target is Tyrosine-protein kinase SYK (Homo sapiens) (UniProt P43405). Particulars: at 10 µM.
Experiment [2] concerns the target T1, Mitogen-activated protein kinase kinase kinase 7 (Homo sapiens) (UniProt O43318).
T1 sequence (whole entry): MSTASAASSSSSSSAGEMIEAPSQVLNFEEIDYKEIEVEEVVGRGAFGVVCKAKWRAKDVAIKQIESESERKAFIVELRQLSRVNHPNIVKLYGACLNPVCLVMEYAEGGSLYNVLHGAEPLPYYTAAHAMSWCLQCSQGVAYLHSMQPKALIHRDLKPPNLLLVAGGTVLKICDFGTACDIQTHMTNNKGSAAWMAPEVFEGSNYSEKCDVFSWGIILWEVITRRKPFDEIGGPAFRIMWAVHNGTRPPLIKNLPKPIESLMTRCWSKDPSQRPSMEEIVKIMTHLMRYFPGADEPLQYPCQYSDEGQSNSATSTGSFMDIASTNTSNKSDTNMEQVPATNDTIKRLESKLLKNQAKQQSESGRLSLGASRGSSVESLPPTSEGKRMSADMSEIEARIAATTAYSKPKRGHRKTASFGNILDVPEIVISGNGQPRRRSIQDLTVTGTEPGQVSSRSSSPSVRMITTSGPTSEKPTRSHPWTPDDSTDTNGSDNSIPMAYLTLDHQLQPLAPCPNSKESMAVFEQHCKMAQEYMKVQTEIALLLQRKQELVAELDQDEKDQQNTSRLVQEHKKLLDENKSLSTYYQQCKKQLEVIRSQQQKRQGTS
Particulars: at 1 µM.

In experiment [3] the target is T1, Mitogen-activated protein kinase kinase kinase 7 (Homo sapiens). The following applies: at 10 µM.
The target of experiment [4] is T2, Serine/threonine-protein kinase TAO1 (Homo sapiens) (UniProt Q7L7X3).
T2 sequence (whole entry): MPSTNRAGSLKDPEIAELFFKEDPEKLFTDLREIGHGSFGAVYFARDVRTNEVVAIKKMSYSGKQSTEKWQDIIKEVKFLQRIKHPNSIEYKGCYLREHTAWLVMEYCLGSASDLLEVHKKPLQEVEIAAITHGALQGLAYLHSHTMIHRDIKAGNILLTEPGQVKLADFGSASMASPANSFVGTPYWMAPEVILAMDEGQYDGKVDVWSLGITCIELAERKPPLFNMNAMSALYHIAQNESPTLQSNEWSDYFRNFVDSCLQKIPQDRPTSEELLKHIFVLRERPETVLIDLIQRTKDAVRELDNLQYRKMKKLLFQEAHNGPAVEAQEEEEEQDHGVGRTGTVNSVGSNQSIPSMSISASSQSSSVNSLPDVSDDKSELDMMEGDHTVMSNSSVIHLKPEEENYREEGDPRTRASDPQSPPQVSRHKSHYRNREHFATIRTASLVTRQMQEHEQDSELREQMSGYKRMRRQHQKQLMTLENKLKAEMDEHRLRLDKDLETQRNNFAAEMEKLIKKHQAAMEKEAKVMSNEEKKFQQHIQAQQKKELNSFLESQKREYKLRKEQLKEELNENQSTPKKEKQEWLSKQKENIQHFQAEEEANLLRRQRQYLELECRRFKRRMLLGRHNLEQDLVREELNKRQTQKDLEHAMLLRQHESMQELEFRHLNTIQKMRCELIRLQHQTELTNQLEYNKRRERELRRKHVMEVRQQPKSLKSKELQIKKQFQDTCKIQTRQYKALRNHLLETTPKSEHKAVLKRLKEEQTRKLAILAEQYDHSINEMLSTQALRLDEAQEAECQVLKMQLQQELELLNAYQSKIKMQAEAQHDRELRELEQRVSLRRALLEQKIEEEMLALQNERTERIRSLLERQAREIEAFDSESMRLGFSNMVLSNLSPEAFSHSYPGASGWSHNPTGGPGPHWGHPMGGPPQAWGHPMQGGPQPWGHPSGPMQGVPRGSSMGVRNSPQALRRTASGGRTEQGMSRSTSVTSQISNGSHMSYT
Particulars: at 1 µM.

Experiment [5] deals with T2, Serine/threonine-protein kinase TAO1 (Homo sapiens). Particulars: at 10 µM.
In experiment [6] the target is T3, Serine/threonine-protein kinase TAO2 (Homo sapiens) (UniProt Q9UL54).
T3 sequence (whole entry): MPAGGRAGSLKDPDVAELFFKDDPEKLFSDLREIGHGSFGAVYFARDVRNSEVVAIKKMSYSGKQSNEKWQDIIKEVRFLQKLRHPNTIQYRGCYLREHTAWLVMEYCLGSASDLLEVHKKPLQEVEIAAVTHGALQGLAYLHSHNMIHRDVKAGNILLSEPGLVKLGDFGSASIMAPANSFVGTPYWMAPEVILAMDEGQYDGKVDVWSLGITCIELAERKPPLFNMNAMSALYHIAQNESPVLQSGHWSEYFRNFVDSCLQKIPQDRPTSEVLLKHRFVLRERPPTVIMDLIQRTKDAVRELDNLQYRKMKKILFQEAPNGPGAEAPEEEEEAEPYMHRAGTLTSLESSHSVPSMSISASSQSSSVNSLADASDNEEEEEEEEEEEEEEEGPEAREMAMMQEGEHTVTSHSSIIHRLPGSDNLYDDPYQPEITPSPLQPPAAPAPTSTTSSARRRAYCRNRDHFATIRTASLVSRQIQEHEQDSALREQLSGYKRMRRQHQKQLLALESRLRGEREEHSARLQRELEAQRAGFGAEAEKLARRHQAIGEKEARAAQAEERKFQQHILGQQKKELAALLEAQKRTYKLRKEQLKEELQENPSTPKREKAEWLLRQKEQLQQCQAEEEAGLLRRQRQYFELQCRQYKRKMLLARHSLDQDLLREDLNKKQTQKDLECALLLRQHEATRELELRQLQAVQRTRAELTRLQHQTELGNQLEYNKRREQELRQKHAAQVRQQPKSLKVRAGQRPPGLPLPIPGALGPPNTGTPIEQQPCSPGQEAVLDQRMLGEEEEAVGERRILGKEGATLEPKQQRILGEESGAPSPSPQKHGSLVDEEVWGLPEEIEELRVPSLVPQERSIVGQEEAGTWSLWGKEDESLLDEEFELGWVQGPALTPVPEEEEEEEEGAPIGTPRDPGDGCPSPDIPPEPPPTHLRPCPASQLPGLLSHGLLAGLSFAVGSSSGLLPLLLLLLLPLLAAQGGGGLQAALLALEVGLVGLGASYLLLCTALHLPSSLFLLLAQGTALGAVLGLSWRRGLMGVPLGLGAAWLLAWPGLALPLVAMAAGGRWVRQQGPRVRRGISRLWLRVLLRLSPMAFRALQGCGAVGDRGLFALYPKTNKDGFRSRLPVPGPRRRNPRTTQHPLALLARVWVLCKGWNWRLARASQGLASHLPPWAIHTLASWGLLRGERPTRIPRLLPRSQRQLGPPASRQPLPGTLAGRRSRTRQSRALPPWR
The following applies: at 1 µM.

The target of experiment [7] is T3, Serine/threonine-protein kinase TAO2 (Homo sapiens). Particulars: at 10 µM.
The target of experiment [8] is T4, Serine/threonine-protein kinase TAO3 (Homo sapiens) (UniProt Q9H2K8).
T4 sequence (whole entry): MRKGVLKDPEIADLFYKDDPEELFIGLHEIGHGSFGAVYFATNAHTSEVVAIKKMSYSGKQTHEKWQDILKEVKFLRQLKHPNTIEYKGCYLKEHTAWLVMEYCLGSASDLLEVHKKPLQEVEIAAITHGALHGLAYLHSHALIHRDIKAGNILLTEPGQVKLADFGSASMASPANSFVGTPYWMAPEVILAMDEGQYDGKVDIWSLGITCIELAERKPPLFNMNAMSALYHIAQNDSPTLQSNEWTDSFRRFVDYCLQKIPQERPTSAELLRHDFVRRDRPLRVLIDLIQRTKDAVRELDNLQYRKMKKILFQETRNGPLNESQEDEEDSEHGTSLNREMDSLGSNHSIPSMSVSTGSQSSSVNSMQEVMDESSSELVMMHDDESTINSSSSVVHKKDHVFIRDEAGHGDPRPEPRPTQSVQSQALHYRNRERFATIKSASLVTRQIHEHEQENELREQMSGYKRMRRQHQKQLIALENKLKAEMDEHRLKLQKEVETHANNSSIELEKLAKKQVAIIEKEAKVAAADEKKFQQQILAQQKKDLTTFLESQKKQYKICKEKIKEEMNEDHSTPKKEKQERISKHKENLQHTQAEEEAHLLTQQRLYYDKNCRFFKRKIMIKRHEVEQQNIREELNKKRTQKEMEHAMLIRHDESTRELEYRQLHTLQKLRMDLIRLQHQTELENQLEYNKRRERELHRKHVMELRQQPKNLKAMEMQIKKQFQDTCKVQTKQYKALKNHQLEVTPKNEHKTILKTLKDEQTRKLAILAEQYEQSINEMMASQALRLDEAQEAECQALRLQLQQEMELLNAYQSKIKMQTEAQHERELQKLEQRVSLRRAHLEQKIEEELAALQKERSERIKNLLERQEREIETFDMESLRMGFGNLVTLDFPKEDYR
Particulars: at 1 µM.

In experiment [9] the target is T4, Serine/threonine-protein kinase TAO3 (Homo sapiens). Particulars: at 10 µM.
Experiment [10] concerns the target T5, Serine/threonine-protein kinase TBK1 (Homo sapiens) (UniProt Q9UHD2).
T5 sequence (whole entry): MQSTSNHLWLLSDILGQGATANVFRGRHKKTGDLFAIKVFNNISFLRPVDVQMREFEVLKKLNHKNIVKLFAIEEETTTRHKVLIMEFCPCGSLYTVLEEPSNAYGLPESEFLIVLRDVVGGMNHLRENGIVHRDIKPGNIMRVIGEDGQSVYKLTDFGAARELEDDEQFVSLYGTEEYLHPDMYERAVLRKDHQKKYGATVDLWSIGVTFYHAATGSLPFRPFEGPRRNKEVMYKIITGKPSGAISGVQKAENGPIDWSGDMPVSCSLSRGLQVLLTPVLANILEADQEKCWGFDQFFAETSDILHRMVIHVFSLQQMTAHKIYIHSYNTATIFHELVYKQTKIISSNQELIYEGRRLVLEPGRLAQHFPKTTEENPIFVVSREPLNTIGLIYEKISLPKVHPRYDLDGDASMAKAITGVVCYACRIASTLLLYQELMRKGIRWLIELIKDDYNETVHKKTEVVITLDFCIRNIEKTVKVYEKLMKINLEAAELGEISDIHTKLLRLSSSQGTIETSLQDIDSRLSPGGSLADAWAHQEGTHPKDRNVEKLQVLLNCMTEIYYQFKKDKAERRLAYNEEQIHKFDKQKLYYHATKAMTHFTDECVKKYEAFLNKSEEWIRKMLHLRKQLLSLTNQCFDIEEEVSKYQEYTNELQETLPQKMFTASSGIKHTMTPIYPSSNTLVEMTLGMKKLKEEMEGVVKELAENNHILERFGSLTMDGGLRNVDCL
Particulars: at 1 µM.

The structures appear in SMILES notation.

For `Nc1n[nH]c2nnc(-c3c(-c4ccccc4)nn4ccccc34)cc12`, the residual activity in experiment [1] came out at 110%; in experiment [2], 90%; in experiment [3], 77%; in experiment [4] it was 87%; in [5], 56%; in experiment [6], 90%. Besides, the residual activity in [7] came to 50%; in experiment [8], 87%; in [9] it was 40%; in experiment [10], 75%.
